This is an account of results in PubChem BioAssay AID932 (The Scripps Research Institute Molecular Screening Center, 2007).

About 5,100 (2.5%) of roughly 200,000 compounds were called active. Shown is part of a subset that was picked to be rich in actives. A number with no mark means an inactive call.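 How the source made its calls: active means activation above the screen-wide mean activation plus 3 SD (cut at about 130% in these data); inactive means the rest.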 Where a SMILES comes first, the peptide text is derived from it. [ ]: non-standard residue; d: D form. ξ: configuration not given here. ξM = CSCCC(N)C(=O)O

This assay can be described thus: potentiators of IFN-gamma driven STAT1 reporter – cell-based, HTS, luciferase reporter, primary screen (AID 932).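 Further: raw ratio to IFN-gamma control signal so 100% means no change and 0% no light.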 The conditions noted are these: NIH 3T3 STAT1-luciferase reporter, luminescence, at 5.5 µM, active compounds read high, 100% = IFN-gamma alone, no compound.
As to `CCn1c(C)nc2cc(C(=O)NNS(=O)(=O)c3ccc(C)cc3C)ccc21`, the activation (% of control) was 95%.

As for `COc1ccc(-c2ccc(CCC(=O)O)n2-c2ccc(O)cc2)cc1`, the activation (% of control) is 101%.

Turning to `COC(=O)c1ccc(CN2CCN(CCCc3ccccc3)C(CCO)C2)cc1` (configuration not stated), the activation (% of control) is 96.7%.

With `C/C(=N/Nc1ccc(Cl)cc1)c1cnnc(-c2ccccc2)n1`, the activation (% of control) was 99.5%.

Turning to `O=C(/C=C/c1ccc(N2CCOCC2)cc1)c1ccccc1`, the activation (% of control) is 129% (active).

In the case of `CC(C)(C)c1ccc(/C=C/C(=O)Nc2ncccn2)cc1`, the activation (% of control) is 138% (active).

`CCCC(NC(=O)c1ccco1)c1nc2ccccc2[nH]1` (configuration not stated): the activation (% of control) was 97.5%.

As for `N/C(=N\OC(=O)c1cc(-c2ccccc2)nc2ccccc12)c1ccncc1`, the activation (% of control) was 99.8%.

In the case of `Cc1cccc(NC(=O)c2cccc(C(F)(F)F)c2)c1`, the activation (% of control) was 107%.

As to `Cc1nonc1C(=O)N/N=C/c1ccc(O)cc1`, the activation (% of control) was 135% (active).

Take `O=c1oc2ccccc2cc1-c1csc(Nc2ccc(O)cc2)n1`: the activation (% of control) was 117%.

Consider `CC(N=Cc1nc(-c2ccccc2)oc1O)c1ccccc1` (configuration not stated), for which the activation (% of control) was 104%.

Take `COc1ccc(-c2csc(Cc3nc(O)cs3)n2)cc1`: the activation (% of control) is 221% (active).

With `COC(=O)C1=CN(Cc2ccc(OC)c(OC)c2)C=C(C(=O)OC)C1c1cccs1`, the activation (% of control) is 45.2%.

In the case of `CC(C)OC(=O)Cn1nc(C(F)(F)F)c2c1CCCC2`, the activation (% of control) was 96.5%.

As for `CC(C)(C)c1csc(NC2=NS(=O)(=O)c3ccccc32)n1`, the activation (% of control) is 130% (active).

On to `CC(=O)Nc1ccc(S(=O)(=O)Nc2nc(-c3ccc(C(C)(C)C)cc3)cs2)cc1`, for which the activation (% of control) is 99%.

As for `Cc1ccc(S(=O)(=O)N2CCOCC2)cc1C(=O)NC(=S)N(Cc1ccccc1)C(C)C`, the activation (% of control) is 102%.

In the case of `Cc1n[nH]c(=S)n1/N=C/c1ccc(Br)o1`, the activation (% of control) was 104%.

Take `C=CCSc1nc2ccccc2[nH]1`: the activation (% of control) is 109%.

`O=C(/C=C/c1cccs1)NCc1cccnc1`: the activation (% of control) was 101%.

For `CCOC(=O)c1ccc[n+](CC(=O)Nc2ccccc2OC(F)F)c1`, the activation (% of control) was 98.5%.

`[O-][n+]1onc2c1CCc1[nH]c(-c3ccccc3)nc1-2`: the activation (% of control) was 101%.

Take `Brc1cccc(-c2nnc3n2CCC3)c1`: the activation (% of control) was 101%.

As for `N#CCC(=O)N/N=C/c1ccc(SCC(=O)Nc2ccccc2)o1`, the activation (% of control) was 108%.

On to `O=C(Cc1cccc2ccccc12)NCCC1=CCCCC1`, for which the activation (% of control) is 101%.

Consider `CCOC(=O)N1CCN(C(=S)Nc2ccc(C)cc2C)CC1`, for which the activation (% of control) was 96.2%.

For `Cc1ccccc1-c1nc(C#N)c(NCc2ccco2)o1`, the activation (% of control) is 98.1%.

Consider `O=C(NCCC1=CCCCC1)c1ccc(Cl)c([N+](=O)[O-])c1`, for which the activation (% of control) was 110%.

Turning to `COC(=O)COc1cccc2c(=O)n(CC(=O)NCCc3ccc(OC)c(OC)c3)ccc12`, the activation (% of control) is 100%.

As to `COC(=O)C1=C(N)Oc2c(oc(CO)cc2=O)C1c1c(F)cccc1Cl` (configuration not stated), the activation (% of control) was 95.5%.

With `Cc1ccc(Nc2nc(-c3ccc(O)cc3O)cs2)nc1`, the activation (% of control) was 143% (active).

With `c1n[nH]c(NCc2ccc3c(c2)OCO3)n1`, the activation (% of control) is 89.7%.

Take `CCn1c(CSc2nc(C)cc(C)n2)nnc1SCC(N)=O`: the activation (% of control) is 103%.

For `Fc1cccc(Cl)c1CSc1ccc(-c2ccco2)nn1`, the activation (% of control) was 126%.

In the case of `O=C(N1CCCC1)C12CC3CC(C1)CC(C(=O)N1CCCC1)(C3)C2`, the activation (% of control) is 99.8%.

With `Cc1ccnc(NC(=O)c2ccoc2C)c1`, the activation (% of control) was 127%.

As for `O=C(Nc1cccc(C(F)(F)F)c1)c1cnccn1`, the activation (% of control) was 110%.

`Clc1cccc(N=C2NN=C(c3ccc4c(c3)OCCO4)CS2)c1`: the activation (% of control) was 148% (active).

Regarding `O=C(CN1C(=O)c2cccc3cccc(c23)C1=O)N1CCCCC1`, the activation (% of control) was 89.3%.

As for `CCC(=O)NC(=Nc1nc2ccccc2s1)NC(=O)CC`, the activation (% of control) was 180% (active).

As to `CC(C)(C)NC(=O)NC(=O)COC(=O)Cc1ccc(Cl)cc1Cl`, the activation (% of control) is 103%.

As to `CCOC(=O)c1cc2c(=O)n3ccccc3nc2n(CC(C)C)c1=NC(=O)c1c(-c2c(F)cccc2Cl)noc1C`, the activation (% of control) is 89.8%.

On to `CCOc1cccc(-n2nnnc2-c2ccc(OC)cc2)c1`, for which the activation (% of control) was 93.4%.

Consider `COc1ccc(CCNC(=O)c2ccc(CS(=O)(=O)c3ccc(Br)cc3)o2)cc1OC`, for which the activation (% of control) is 84.6%.

As to `COC(=O)c1nc2ccccc2s1`, the activation (% of control) is 103%.

As for `CNC(=S)N/N=C/c1ccc(OCc2ccccc2)c(Br)c1`, the activation (% of control) was 119%.

Regarding `O=C(Cn1nnc(-c2ccccc2)n1)NCc1ccccc1`, the activation (% of control) is 100%.

Turning to `CC(=O)c1cccc(NC(=O)Nc2ccc(C)cc2)c1`, the activation (% of control) is 118%.

On to `O=C(NCc1ccc2c(c1)OCO2)c1ccc(Cl)s1`, for which the activation (% of control) was 99.1%.

For the compound `CSc1ccc(/C=N/NC(=O)c2cccc(Cl)c2)cc1`, the activation (% of control) is 150% (active).

As to `O=C(Nc1nc2ccc(S(=O)(=O)N3CCCC3)cc2s1)C1CCCO1` (configuration not stated), the activation (% of control) is 95.5%.

For the compound `N#Cc1ccccc1NC(=O)COc1c(Br)cc(Br)c2cccnc12`, the activation (% of control) is 77.3%.

With `c1ccc2[nH]c(-c3nc4ccccc4[nH]3)nc2c1`, the activation (% of control) was 146% (active).

Turning to `S=C(Nc1ccc(Br)cc1Cl)NC1CCN(Cc2ccccc2)CC1`, the activation (% of control) was 100%.

In the case of `COc1ccc2ccccc2c1CNc1nnnn1C`, the activation (% of control) is 99.2%.

`O=C(Cc1csc(Nc2nc(=S)[nH]c3ccccc23)n1)NCCCN1CCN(c2cccc(Cl)c2)CC1`: the activation (% of control) is 90.9%.

Take `O=C(NCc1ccccn1)Nc1ccc(F)cc1`: the activation (% of control) was 108%.

For the compound `Cc1ccc(NC(=O)c2cccs2)cc1S(=O)(=O)N(C)C`, the activation (% of control) was 101%.

For `Cc1ccc(NC(=O)CCOc2ccccc2)cc1S(=O)(=O)Nc1ccccc1Cl`, the activation (% of control) was 98.8%.

With `COc1ccc(/C=N/NC(=O)Cn2cc(C(F)(F)F)ccc2=O)cc1`, the activation (% of control) is 97.9%.

For the compound `Cc1ccc(NC(=S)NCc2ccccc2Cl)c(C)c1`, the activation (% of control) is 96.8%.

Take `O=C(O)CC1S/C(=N\N=C/c2ccccc2O)N(c2ccc(O)cc2)C1=O` (configuration not stated): the activation (% of control) is 102%.

As for `Cc1ccc(NC(=O)CC2C(=O)N(Cc3ccccc3)C(=S)N2NC(=O)c2cccc(F)c2)c(C)c1` (configuration not stated), the activation (% of control) is 103%.

For the compound `Cc1cc(O)c(NC(=O)c2ccc(C)c([N+](=O)[O-])c2)cc1C`, the activation (% of control) was 103%.

For the compound `Cc1cccc(NC(=S)N(CCN(C)C)C(C)c2ccco2)c1` (configuration not stated), the activation (% of control) was 97.6%.

As to `COC(=O)[C@H]1Cc2cnoc2C[C@]1(C)C(=O)O`, the activation (% of control) was 106%.

As to `COC(=O)CNC(=O)C(CCSC)NC(C)=O` (configuration not stated) (Ac-[ξM]-Gly-OMe), the activation (% of control) was 99.5%.

Take `O=C(CSc1cccc[n+]1[O-])NCCCc1ccccc1`: the activation (% of control) is 91.9%.

Take `CCN(/N=C/c1ccccc1)c1cc(=O)n(C)c(=O)[nH]1`: the activation (% of control) was 98.7%.

With `O=[N+]([O-])c1cccc(Nc2c3ccccc3nc3ccccc23)c1`, the activation (% of control) is 98%.

With `Cc1c(C(=O)Nc2cccc(-c3nnc4n3CCCCC4)c2)oc2ccccc12`, the activation (% of control) is 104%.

On to `CC1=NN(c2ccccc2)C(=O)C1C(=O)c1ccc([N+](=O)[O-])cc1` (configuration not stated), for which the activation (% of control) was 94.7%.

Take `Cc1nn2cc(-c3ccc(Cl)cc3)cnc2c1Br`: the activation (% of control) is 140% (active).

Take `CCSC1=NCCN1C(=O)c1ccc(S(=O)(=O)N(CC)CC)cc1`: the activation (% of control) is 95.6%.

In the case of `Cc1ccnc(NC(=O)c2ccc(Cl)c([N+](=O)[O-])c2)c1`, the activation (% of control) is 95.8%.

On to `COCc1ccc(C(=O)N2CCc3c([nH]c4ccccc34)C2c2ccccn2)s1` (configuration not stated), for which the activation (% of control) was 94%.

Turning to `C#CCOCCOCCOCCNc1nc(N2CCN(C(=O)[C@H](Cc3ccc(O)cc3)n3cc(C(N)CC(C)C)nn3)CC2)nc(N2CCN(C(=O)[C@H](CCC(=O)O)n3cc(C(N)[C@H](C)CC)nn3)CC2)n1` (some centres not stated), the activation (% of control) is 99.5%.

For `CC(C)(C)NC(=O)Cn1nnc(-c2ccccc2Cl)n1`, the activation (% of control) is 142% (active).

With `CN=c1scc(-c2cc(OC)ccc2OC)n1/N=C/c1c(C)[nH]c2ccccc12`, the activation (% of control) was 112%.

Consider `CC(=O)OC(COc1ccc(F)cc1)Cn1cnc2ccccc21` (configuration not stated), for which the activation (% of control) was 103%.

Turning to `O=C1Nc2cc(Cl)c(Cl)cc2N(O)N1c1ccccc1Cl`, the activation (% of control) was 82.7%.

On to `COc1cc(OC)cc(C(=O)N[C@H](C(=O)Nc2nc3ccccc3[nH]2)C(C)C)c1`, for which the activation (% of control) was 96.1%.

On to `Cc1cccc(C)c1NC(=O)C(c1ccccc1)N1CC(=O)Nc2ccccc21` (configuration not stated), for which the activation (% of control) is 94.6%.

For the compound `COC(=O)Nc1nc2ccc(Sc3ccccc3)cc2[nH]1`, the activation (% of control) is 135% (active).

`O=C(CSc1nnc(-c2cnccn2)n1Cc1ccco1)c1ccc(Cl)c(Cl)c1`: the activation (% of control) is 94.7%.

Turning to `Cn1c(=O)c2c(nc(N3CCCCCC3)n2CC(=O)c2ccc(Br)cc2)n(C)c1=O`, the activation (% of control) was 94.8%.

`CCOC(=O)c1sc(=NC(=O)/C=C/c2cccs2)n(C)c1C`: the activation (% of control) was 140% (active).

Consider `NS(=O)(=O)c1ccc(Nc2nc(-c3ccccc3)cs2)cc1`, for which the activation (% of control) was 131% (active).

For the compound `CCC(=O)Oc1cccc(C(=O)Nc2ccc(-c3nnc(-c4ccco4)o3)cc2)c1`, the activation (% of control) is 104%.

With `Oc1oc(-c2ccccc2Br)nc1/C=N/c1ccccn1`, the activation (% of control) was 131% (active).

As to `CC(O)CNCCOc1cccc(Oc2ccccc2)c1` (configuration not stated), the activation (% of control) was 102%.

Take `CCC(=O)N1c2ccc(S(=O)(=O)CCC(=O)N3CCN(c4ccccc4)CC3)cc2CC1C` (configuration not stated): the activation (% of control) was 101%.

For the compound `COc1ccc(C(=O)/C=C/Nc2ccccn2)cc1`, the activation (% of control) was 23.6%.

Consider `COc1ccc(N=Cc2c(O)[nH]c3ccccc23)cc1OC`, for which the activation (% of control) is 145% (active).

Take `O=S(=O)(NCCc1ccc(F)cc1)c1cccc2cccnc12`: the activation (% of control) was 102%.

As for `COc1ccc(Br)cc1CN(C)CC(=O)Nc1cc(Cl)cc(Cl)c1`, the activation (% of control) was 105%.

Regarding `O=C(O)c1ccn(COc2ccc(Br)cc2)n1`, the activation (% of control) is 101%.

For the compound `COc1ccc(-c2noc(-c3ccc(C)cc3)n2)cc1`, the activation (% of control) is 133% (active).

In the case of `CN1CCN(c2ccc(NC(=O)c3ccc4c(c3)OCCO4)cc2Cl)CC1`, the activation (% of control) was 144% (active).

Consider `O=C(/C=C/c1cnc2ccccc2n1)NC1CCCCCC1`, for which the activation (% of control) is 142% (active).

As for `CN=C(c1ccccc1)c1c(C)cccc1C`, the activation (% of control) is 93.1%.
